Results taken from PubChem BioAssay (NCI).
Where “and” joins values, the source holds several entries; their conditions need not be identical. Equal entries are not always repeated. This is part of a sample that, as a whole, favours compounds with a hit. Of some 79,000 tested, about 15% had one in any assay. Calls of active or inactive are those of the source. No stated cut-off is given here; in the data, active means growth inhibition above about 70%; inactive means the rest.

Test: NCI Yeast Anticancer Drug Screen. Data for the mlh1 rad18 strain (AID 175)
Details: S. cerevisiae mlh1 rad18 strain growth inhibition, hits give high values
Method: Growth inhibition of yeast strains with defined genetic alterations is measured as a screen for potential anti-cancer activity. Selected strains with alterations in DNA damage repair or cell cycle control were exposed to compounds and growth inhibition was measured relative to vehicle treated controls. The strain used in this assay is mlh1 rad18

[1] = at 5.0 µM (retest, dose inferred, filed as 0.5)
[2] = at 50.0 µM (retest, dose inferred, filed as 5.0)

SMILES	growth inhibition [1]	growth inhibition [2]	growth inhibition (at 50.0 µM)
O=C1Nc2ccc(Br)cc2C1=O	-9% (inactive)	91% (active)	99.6% (active)
Nc1ccc(-c2ccc(N)c(S(=O)(=O)O)c2)cc1S(=O)(=O)O	13% (inactive)	6% (inactive)	-21.8% (inactive)
COc1cc(NCc2ccc3nc(N)nc(N)c3c2C)cc(OC)c1OC (tested in a mixture with another compound)	23% (inactive)	36% (inactive)	-45.4% (inactive)
CCCCCCCCCCCC1=NCCCN1CCCC	28% (inactive)	99% (active)	95.3% (active)
CC1=NN(c2ccccc2)C(=O)C1(Br)Br	32% (inactive)	58% (inactive)	93.3% (active)
Oc1ccc(Cl)cc1C(c1cc(Cl)ccc1O)C(Cl)(Cl)Cl	99% (active)	99% (active)	99.2% (active)
N#C/C(=N\Nc1ccc(Cl)cc1)C(=O)C1CC1	62% (inactive)	69% (inactive)	82% (active)
OCCOSCCO	4% (inactive)	-4% (inactive)	-14.1% (inactive)
N#CC(=C1SCS1)[N+](=O)[O-]	98% (active)	99% (active)	92.7% (active)
O=[N+]([O-])CC(O)c1ccccc1 (stereo unspecified)	-2% (inactive)	4% (inactive)	51.9% (inactive)
COC(=O)c1ccc(Cl)c(NN)c1	38% (inactive)	42% (inactive)	88.7% (active)
CCCC[n+]1c(/C=C\c2c(OC)cc(OC)cc2OC)ccc2ccccc21	44% (inactive)	97% (active)	88% (active)
Nc1cccc2cc(S(=O)(=O)O)ccc12			-5.5% (inactive) and -35.7% (inactive)
OC1Cc2ccccc2CC1O (stereo unspecified)			-5.8% (inactive) and -14.7% (inactive)
Cc1cccc(OC(=O)Cc2ccccc2)c1			-16.2% (inactive) and -8% (inactive)
CCOC(=O)C(NC(C)=O)C(C)=O (stereo unspecified)			-5.85% (inactive) and 11.9% (inactive)
CC1CC(=O)C2CC1C2(C)C (stereo unspecified)			-6.1% (inactive) and 23.9% (inactive)
